# Measurements published in the supplement of paper PMC8728848.
# About 410 targets per protein were measured; listed, in parts, are those with the strongest signals and a random draw of the rest.
# Columns and labels:
# Assay in all cases: glycan array binding signal (z-score within array); higher = stronger binding
# Conditions in all cases: glycan notation: IUPAC condensed, linker removed
# Gal3S6S(b1-4)GlcNAc = target: Gal3S6S(b1-4)GlcNAc
# How it was run: (§1)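 Glycan array data came from 3228 arrays in the Consortium for Functional Glycomics database, and only arrays with an available protein sequence were kept. Glycan names were put into IUPAC-condensed notation, and columns mapping to the same glycan were averaged. The binding signal is a within-array Z-score, averaged across arrays of one protein sequence run at different concentrations or buffers and across linkers. A negative Z-score can be read as non-binding.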
# Gal4S6S(b1-4)GlcNAc = target: Gal4S6S(b1-4)GlcNAc
# How it was run: as §1
# GalNAc(b1-4)GlcNAc6S = target: GalNAc(b1-4)GlcNAc6S
# How it was run: as §1
# GalNAc3S(b1-4)GlcNAc = target: GalNAc3S(b1-4)GlcNAc
# How it was run: as §1
# Glc(b1-4)Glc = target: Glc(b1-4)Glc
# How it was run: as §1
# GlcA(b1-6)Gal = target: GlcA(b1-6)Gal
# How it was run: as §1
# [1] = target: GlcNAc(a1-4)Gal(b1-4)GlcNAc(b1-3)Gal(b1-4)GlcNAc
# How it was run: as §1
# [2] = target: GlcNAc(b1-2)Gal(b1-3)GalNAc
# How it was run: as §1
# [3] = target: GlcNAc(b1-2)[GlcNAc(b1-4)]Man(a1-3)[GlcNAc(b1-4)][GlcNAc(b1-2)[GlcNAc(b1-6)]Man(a1-6)]Man(b1-4)GlcNAc(b1-4)[Fuc(a1-6)]GlcNAc
# How it was run: as §1
# [4] = target: GlcNAc(b1-3)Gal(b1-4)GlcNAc(b1-3)Gal(b1-4)GlcNAc(b1-3)Gal(b1-4)GlcNAc(b1-3)Gal(b1-4)GlcNAc(b1-2)[GlcNAc(b1-3)Gal(b1-4)GlcNAc(b1-3)Gal(b1-4)GlcNAc(b1-3)Gal(b1-4)GlcNAc(b1-3)Gal(b1-4)GlcNAc(b1-6)]Man(a1-6)[GlcNAc(b1-3)Gal(b1-4)GlcNAc(b1-3)Gal(b1-4)GlcNAc(b1-3)Gal(b1-4)GlcNAc(b1-3)Gal(b1-4)GlcNAc(b1-2)Man(a1-3)]Man(b1-4)GlcNAc(b1-4)[Fuc(a1-6)]GlcNAc
# How it was run: as §1
# [5] = target: GlcNAc(b1-3)Gal(b1-4)GlcNAc(b1-3)GalNAc
# How it was run: as §1
# [6] = target: GlcNAc(b1-3)Gal(b1-4)GlcNAc(b1-6)[Gal(b1-3)]GalNAc
# How it was run: as §1
# [7] = target: GlcNAc6S(b1-3)Gal(b1-4)GlcNAc
# How it was run: as §1
# [8] = target: Man(a1-2)Man(a1-2)Man(a1-6)[Man(a1-3)]Man
# How it was run: as §1
# Man(a1-2)Man(a1-3)Man = target: Man(a1-2)Man(a1-3)Man
# How it was run: as §1
# [9] = target: Man(a1-2)Man(a1-3)[Man(a1-2)Man(a1-6)]Man(a1-6)[Man(a1-2)Man(a1-2)Man(a1-3)]Man
# How it was run: as §1
# [10] = target: Neu5Ac(a2-3)Gal(b1-3)GlcNAc(b1-3)Gal(b1-3)GlcNAc
# How it was run: as §1
# [11] = target: Neu5Ac(a2-3)Gal(b1-3)[Fuc(a1-4)]GlcNAc
# How it was run: as §1
# [12] = target: Neu5Ac(a2-3)Gal(b1-3)[Neu5Ac(a2-6)]GalNAc
# How it was run: as §1
# [13] = target: Neu5Ac(a2-3)Gal(b1-4)GlcNAc(b1-6)[Gal(b1-3)]GalNAc
# How it was run: as §1
# [14] = target: Neu5Ac(a2-3)Gal(b1-4)[Fuc(a1-3)]GlcNAc(b1-3)Gal(b1-4)GlcNAc
# How it was run: as §1
# [15] = target: Neu5Ac(a2-6)Gal(b1-4)GlcNAc(b1-2)Man(a1-3)Man(b1-4)GlcNAc(b1-4)GlcNAc
# How it was run: as §1
# [16] = target: Neu5Ac(a2-6)Gal(b1-4)GlcNAc(b1-2)Man(a1-3)[Gal(b1-4)GlcNAc(b1-2)Man(a1-6)]Man(b1-4)GlcNAc(b1-4)GlcNAc
# How it was run: as §1
# [17] = target: Neu5Ac(a2-6)Gal(b1-4)GlcNAc(b1-2)Man(a1-3)[Neu5Ac(a2-3)Gal(b1-4)GlcNAc(b1-2)Man(a1-6)]Man(b1-4)GlcNAc(b1-4)GlcNAc
# How it was run: as §1
# [18] = target: Neu5Ac(a2-6)Gal(b1-4)GlcNAc(b1-3)Gal(b1-3)GlcNAc
# How it was run: as §1
# [19] = target: Neu5Ac(a2-6)Gal(b1-4)GlcNAc(b1-6)[Gal(b1-3)]GalNAc
# How it was run: as §1
# [20] = target: Neu5Ac(a2-8)Neu5Ac(a2-8)Neu5Ac
# How it was run: as §1
# [21] = target: Neu5Ac(a2-8)Neu5Gc(a2-3)Gal(b1-4)GlcNAc
# How it was run: as §1
# [22] = target: Neu5Ac9Ac(a2-3)Gal(b1-4)GlcNAc
# How it was run: as §1
binder,measurement,setting,value
PX9937J-pdi-523-26-523 (Parabacteroides distasonis) (protein) EPVSSISDANYWKSPDLFKAFNIGLHGLLRSQSSYNIFVLGEPRSDIYGDQPFGGEATQGVERFSYNTINAEFTGISNFANFYTTLNQINLMIRRTNETDLLGEAEKNYYLGQAYGLRAYIYFHLLRSWGDVIITTEPTLGSELDISHLDKAASPASEVMDLIKKDIDASEKAFGGDYSYKQGKCYWSKPATLMLKGEVYLWSGRQMGGGTGDYTVAKTALQDLQQNGNLKLQEKFTDVFSFNNKENSEMIFALHSGKEDDFMMWRDYNWRNNMVPQREYMAGYCDETGTPFLEIPGYNLQGLMRYQVKKDHYLKSFREGDTRLKGTLKAVYKKHEDGTLEYIAPIQYKFQGTTLEGSNERSWYDDYPIYRYADALLLLAEAKALLGEDPSTEINAVRERAYGSEYFNAHKNEVAYPNDKGSFYNDNPFEAGDENVMEAILKERLREFFFEGKRWYDLRRFGKDYVLKYTTAQESRLLWPINEGALTNNPALKQTPGY,glycan array binding signal (z-score),Gal3S6S(b1-4)GlcNAc,0.142
same,glycan array binding signal (z-score),Gal4S6S(b1-4)GlcNAc,-0.181
same,glycan array binding signal (z-score),GalNAc(b1-4)GlcNAc6S,4.57
same,glycan array binding signal (z-score),GalNAc3S(b1-4)GlcNAc,0.755
same,glycan array binding signal (z-score),Glc(b1-4)Glc,-0.296
same,glycan array binding signal (z-score),GlcA(b1-6)Gal,-0.638
same,glycan array binding signal (z-score),[1],-0.296
same,glycan array binding signal (z-score),[2],-0.438
same,glycan array binding signal (z-score),[3],-0.488
same,glycan array binding signal (z-score),[4],4.67
same,glycan array binding signal (z-score),[5],-0.404
same,glycan array binding signal (z-score),[6],-0.195
same,glycan array binding signal (z-score),[7],0.294
same,glycan array binding signal (z-score),[8],-0.284
same,glycan array binding signal (z-score),Man(a1-2)Man(a1-3)Man,-0.138
same,glycan array binding signal (z-score),[9],-0.317
same,glycan array binding signal (z-score),[10],-1
same,glycan array binding signal (z-score),[11],0.062
same,glycan array binding signal (z-score),[12],0.071
same,glycan array binding signal (z-score),[13],-0.1
same,glycan array binding signal (z-score),[14],3.41
same,glycan array binding signal (z-score),[15],-0.373
same,glycan array binding signal (z-score),[16],4.14
same,glycan array binding signal (z-score),[17],-0.327
same,glycan array binding signal (z-score),[18],-0.303
same,glycan array binding signal (z-score),[19],0.505
same,glycan array binding signal (z-score),[20],-0.094
same,glycan array binding signal (z-score),[21],9.17
same,glycan array binding signal (z-score),[22],-0.44
